Results filed as inconclusive are left out. Calls of active or inactive are those of the source. The call rests on the fitted dose curve; in most records, active means well fitted inhibition curve with a large enough effect; inconclusive means small, poorly fitted or top-dose-only effect; inactive means flat fitted curve, though single readings scatter.
What follows are compounds tested against Calcium and integrin-binding protein 1 (Homo sapiens) (UniProt Q99828) (assay: Primary qHTS for Identification of Calcium Integrin Binding Protein 1 (CIB1) Competitor (AID 1508620;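 further: GST tagged CIB1 binding a fluorescein labelled alphaIIb integrin peptide tracer; top concentration of the series differs between compounds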)). Details: CIB1-GST / FITC-alphaIIb peptide fluorescence polarization; series mostly up to 114 µM; activity change, negative = inhibition: at the top concentration.
Method in brief: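 CIB1-GST (1 uM final) and compound incubated 15 min at room temperature before adding FITC-alphaIIb peptide tracer (100 nM final). Competition for binding read by fluorescence polarization (ex 480, em 540) after another 15 min at room temperature.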
On the % scale 0 is the no-effect control and ±100 the full control effect.

Sequence of Calcium and integrin-binding protein 1 (Homo sapiens) (Q99828 whole entry, looked up): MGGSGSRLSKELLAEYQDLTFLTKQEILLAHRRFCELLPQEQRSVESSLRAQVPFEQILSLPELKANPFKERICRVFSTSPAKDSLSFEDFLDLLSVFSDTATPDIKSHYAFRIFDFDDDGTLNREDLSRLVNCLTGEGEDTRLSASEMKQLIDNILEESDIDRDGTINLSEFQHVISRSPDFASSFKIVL

| SMILES | activity change, negative = inhibition | Potency |
| --- | --- | --- |
| Brc1cnc2nc(SCc3cccnc3)[nH]c2c1 | -2.06% (inactive) | – |
| O=C1Cc2cc(S(=O)(=O)N3CCN(c4ccc(F)cc4)CC3)ccc2N1 | 3.72% [at 228 µM] (inactive) | – |
| COc1ccc(C2Nc3ccccc3C(=O)N2Cc2ccccc2)cc1COc1ccc(C(N)=O)cc1 (stereo not given) | 3.92% (inactive) | – |
| O=C1c2ccccc2C(=O)N1C1CCCCC1 | -0.478% (inactive) | – |
| Cc1ccc(NC(=O)c2cnn3c(C)cc(C)nc23)cc1 | -0.23% (inactive) | – |
| N#CC1=C(NC=NCc2ccccc2)Oc2ccc3ccccc3c2C1c1ccccc1 (stereo not given) | 13.6% (inactive) | – |
| O=C(Cc1ccc(Cl)c(Cl)c1)Nc1ccc(S(=O)(=O)Nc2cccc(O)c2)cc1 | -14.6% (inactive) | – |
| COc1ccc(C2Nc3ccccc3C(=O)N2Cc2ccc(CNC(=O)CO)cc2)cc1COc1ccc(NC(C)=O)cc1 (stereo not given) | -3.04% (inactive) | – |
| O=C(CSc1nnc(-c2cccc([S+](=O)([O-])N3CCCC3)c2)n1-c1ccccc1)Nc1ccc(Br)cc1 | 13.7% (inactive) | – |
| COc1ccc(NC(=O)c2cnn3c(C)cc(C)nc23)cc1F | 6.7% (inactive) | – |
| Cc1cc(C)n2ncc(C(=O)Nc3ccc(C)c(C)c3)c2n1 | 5.65% (inactive) | – |
| O=C1CCCC2=C1C(c1cccc(Oc3ccccc3)c1)N=C(Nc1nc3ccccc3o1)N2 (stereo not given) | -0.432% (inactive) | – |
| CC(=O)NC(C)c1cc(F)c2cccnc2c1O (stereo not given) | -25% (inactive) | – |
| NC(=O)C1CCN(c2ncc(-c3cccc(N4CCCC4)c3)s2)CC1 | -12.1% (inactive) | – |
| Cc1cc(-c2nnc3n2CCCCC3)c(C)n1-c1ccncc1 | -1.22% (inactive) | – |
| O=[S+]([O-])(Nc1ccc(-c2nc3ccccc3[nH]2)cc1)c1ccc2c(c1)CCO2 | 0.754% (inactive) | – |
| CC(O)c1cc2c(s1)c1cnn(Cc3ccccc3F)c(=O)c1n2C (stereo not given) | -0.526% (inactive) | – |
| O=S(=O)(c1cccc(F)c1)N1CCN(S(=O)(=O)c2ccc3c(c2)OCCO3)CC1 | -4.8% (inactive) | – |
| CCOc1ccc(NC(=O)Nc2ccc(-c3nc4ccccc4[nH]3)cc2)cc1 | -3.49% (inactive) | – |
| Oc1ccc(CNc2cccnc2)c2cccnc12 | 4.29% (inactive) | – |

| SMILES | activity change, negative = inhibition | Potency |
| --- | --- | --- |
| O=C(Nc1cccc(-c2nn3c(=O)cc(N4CCNCC4)nc3s2)c1)c1ccncc1 | 4.17% (inactive) | – |
| N#Cc1nc(Nc2cccc(Cl)c2)nc(NC2CCCC2)n1 | 10.1% (inactive) | – |
| Cc1cccc(-n2cnc3cc(C(=O)N4CCC(C#N)CC4)ccc32)c1 | -0.663% (inactive) | – |
| COc1ccc(C2=Nn3c(nnc3-c3ccc(OC)cc3OC)SC2)c(OC)c1 | -0.296% (inactive) | – |
| O=C(Nc1cccc2nn(-c3ccc(F)cc3)cc12)c1ccccn1 | -0.135% (inactive) | – |
| COc1ccc(C2=Nn3c(nnc3-c3ccccc3Cl)SC2)cc1OC1CCOC1 (stereo not given) | -1.02% (inactive) | – |
| FC(F)(F)c1ccccc1-c1nc(NCc2ccc(-c3ccc4c(c3)OCO4)cc2)c2ccccc2n1 | 0.658% (inactive) | – |
| O=C(OCC#CCSc1nnc(-c2cccc3ccccc23)o1)c1ccc(F)nc1 | -1.26% (inactive) | – |
| O=C(NC1CCCc2c1cnn2-c1ccc(F)cc1F)c1cccc(=O)[nH]1 (stereo not given) | -0.0994% (inactive) | – |
| Oc1cc(-c2ccc(N3CCCCC3)nc2)cc2cccnc12 | -3.03% (inactive) | – |
| Cc1sc(NC(=O)Cc2ccc3c(c2)OCO3)nc1-c1ccc2c(c1)CCN2C | 10.4% (inactive) | – |
| CC(C)(C)OC(=O)N1CCN(c2ccc(NCc3cnc(-c4ccc(C#N)cc4)s3)cc2)CC1 | 5.77% (inactive) | – |
| COc1cc(NC(=S)N2CCN(c3cccc(C(F)(F)F)c3)CC2)nc2ccccc12 | -7.81% (inactive) | – |
| Cc1occc1-c1ccc2ncnc(NCc3ncc[nH]3)c2c1 | -2.18% (inactive) | – |
| O=C(Cc1nnc(-c2ccncc2)s1)Nc1ccc(F)c(C(F)(F)F)c1 | 6.46% (inactive) | – |
| COc1ccc(C2Nc3ccccc3C(=O)N2Cc2ccco2)cc1COc1ccccc1C (stereo not given) | -4.54% (inactive) | – |
| Cc1cc(C)nc(NC(=S)N2CCN(c3ccc(C(=O)O)cc3)CC2)c1 | -6.82% (inactive) | – |
| N#Cc1no[n+]([O-])c1-c1ccccc1 | -2.19% (inactive) | – |
| Cc1ccc(NC(=O)CN2C(=O)N/C(=C\c3cccn3-c3ccc(C(=O)O)cc3)C2=O)cc1 | – | inactive |
| COc1ccc(C(F)(F)F)cc1NC(=O)C(OC(=O)CNC(=O)c1ccccc1)c1ccccc1 (stereo not given) | 2.97% (inactive) | – |

Source: PubChem BioAssay (NCATS)
